{
  "source": "PubChem BioAssay (EPA / NIEHS)",
  "note": "The source made the active and inactive calls. How the source made its calls: active means hit-call score of the fitted dose curve at least 0.9, where 1 is the maximum; inactive means score below 0.9.",
  "data": [
    {"assay": "ATG_DR4_LXR_CIS: Attagene CIS-FACTORIAL HepG2 Assay for human Liver X Receptor (LXR), DR4 submotif (AID 2282929)", "conditions": "HepG2 Attagene DR4 cis-reporter, mRNA transcription; actives raise or lower the signal", "protocol": "ATG_CIS is a cell-based, multiplexed-readout assay that uses HepG2, a human liver cell line, with measurements taken at 24 hours after chemical dosing in a 24-well plate.ATG_DR4_LXR_CIS is one of 52 assay component(s) measured or calculated from the ATG_CIS assay. It is designed to make measurements of mRNA induction, a form of inducible reporter, as detected with fluorescence intensity signals by Reverse transcription polymerase chain reaction (RT-PCR) and Capillary electrophoresis technology.Data from the assay component ATG_DR4_LXR_CIS was analyzed into 1 assay endpoint. This assay endpoint, ATG_DR4_LXR_CIS, was analyzed with bidirectional fitting relative to DMSO as the negative control and baseline of activity. Using a type of inducible reporter, measures of mRNA for gain or loss-of-signal activity can be used to understand the reporter gene at the transcription factor-level as they relate to the gene NR1H2 and NR1H3. Furthermore, this assay endpoint can be referred to as a primary readout, because this assay has produced multiple assay endpoints where this one serves a reporter gene function. To generalize the intended target to other relatable targets, this assay endpoint is annotated to the nuclear receptor intended target family, where the subfamily is non-steroidal.\nHuman liver HepG2 cells are transiently transfected with multiple reporter transcription units (MRTUs) in 6-well plates using FuGene 6 reagent (Roche; 3 ml FuGene/1 mg DNA). The MRTU constructs are regulated by a cis-regulating element (promoter). […] A major difference between the CIS and TRANS system is that in CIS activities of endogenous TFs are measured, whereas the TRANS assay evaluates changes in activities of exogenous, chimeric NR-Gal4 proteins. […] At the end of 24 hour incubation, total RNA was isolated using TriZol reagent (Invitrogen). The isolated RNA is then reverse-transcribed using oligo(dT) primer and Mo-MLV reverse transcriptase (Invitrogen) with DNAse I (Ambion) treatment for 30 min. The one-tenth of the produced cDNA was amplified by PCR using Taq DNA polymerase (Invitrogen) and two reporter sequence-specific primers. The PCR products were fluorescently labeled by primer extension with 6-arboxyfluorescein (6-FAM) 5'-labeled reporter sequence-specific primer (2 min at 95 C, 20 s at 68 C and 10 min at 72 C) and these products were digested with 5U of HpaI (New England Biolabs) for 2h at 37 C. The fragments were purified using Qiaquick PCR columns (Qiagen), analyzed on an ABI 3130xL genetic analyzer (Applied Biosystems) with peak positions identified by using a set of X-rhodamine (ROX)-labeled MapMarker1000 molecular weight standards (BioVentures). The raw capillary electrophoresis data was processed using Attagraph software (Attagene).", "values": [
      {"smiles": "O=C(O)c1ccccc1O", "outcome": "inactive"},
      {"smiles": "CC(C)=CCCC(C)=CC(=O)O", "outcome": "inactive"},
      {"smiles": "O=S1(=O)CC(Cl)(Cl)C(Cl)(Cl)C1", "AC50": "2.41 µM (active)"},
      {"smiles": "NC(=O)NC(N)=O", "outcome": "inactive"},
      {"smiles": "CCCO[Si](OCCC)(OCCC)OCCC", "outcome": "inactive"},
      {"smiles": "CCCCCCCCCCCCCCCCCC(=O)OCCCCCCCCCCCCCC(C)C", "outcome": "inactive"},
      {"smiles": "OCCN1CCOCC1", "outcome": "inactive"},
      {"smiles": "CCn1cc(C(=O)O)c(=O)c2ccc(C)nc21", "outcome": "inactive"},
      {"smiles": "CCCCCCCCCCCCCC(=O)OCC", "outcome": "inactive"},
      {"smiles": "O=C(O)CS", "outcome": "inactive"},
      {"smiles": "[Cu+]", "outcome": "inactive"},
      {"smiles": "CCCCCCC(C)O", "note": "(stereo not given)", "outcome": "inactive"},
      {"smiles": "CC1=CC(O)CC(C)(C)C1", "note": "(stereo not given)", "outcome": "inactive"},
      {"smiles": "CCCCCCCCCCCCOCCOS(=O)(=O)O", "outcome": "inactive"},
      {"smiles": "CC(C)CCOC(=O)CC(C)C", "outcome": "inactive"},
      {"smiles": "N=C1N=C(N)c2ccccc21", "AC50": "100 µM (active)"},
      {"smiles": "CC/C=C\\C#N", "outcome": "inactive"},
      {"smiles": "CCCCCCCOC(C)=O", "outcome": "inactive"},
      {"smiles": "CCCCCC1CCC(=O)O1", "note": "(stereo not given)", "outcome": "inactive"},
      {"smiles": "CCCCCCCCCCCCOC(C)=O", "outcome": "inactive"},
      {"smiles": "O=C(O)c1ccco1", "outcome": "inactive"},
      {"smiles": "CCC(C)(CCCC(C)C)OC(C)=O", "note": "(stereo not given)", "outcome": "inactive"},
      {"smiles": "CCOC(=O)C(=O)OCC", "outcome": "inactive"},
      {"smiles": "CC=CC(=O)C1=C(C)C=CCC1(C)C", "outcome": "inactive"},
      {"smiles": "CCOC(=O)CC(C)C", "outcome": "inactive"},
      {"smiles": "OCCCO", "outcome": "inactive"},
      {"smiles": "NNC(=O)OCc1ccccc1", "outcome": "inactive"},
      {"smiles": "CC(=O)c1ccc(O)cc1", "outcome": "inactive"},
      {"smiles": "CC(C)Cc1ccccc1", "outcome": "inactive"},
      {"smiles": "CC(C)C(=O)OCC=Cc1ccccc1", "outcome": "inactive"},
      {"smiles": "c1ccc2c(c1)-c1ccc3ccc4cccc5cc-2c1c3c45", "outcome": "inactive"},
      {"smiles": "CC(=O)CCc1ccc(O)cc1", "outcome": "inactive"},
      {"smiles": "C=CCOC(=O)/C=C\\C(=O)OCC=C", "AC50": "27.9 µM (active)"},
      {"smiles": "CC(C)C(=O)c1ccccc1", "outcome": "inactive"},
      {"smiles": "CC(CO)c1ccccc1", "note": "(stereo not given)", "outcome": "inactive"},
      {"smiles": "CC(C)(C)c1cc(CCC(=O)OCCSCCOC(=O)CCc2cc(C(C)(C)C)c(O)c(C(C)(C)C)c2)cc(C(C)(C)C)c1O", "outcome": "inactive"},
      {"smiles": "CC(=O)CCC=C(C)CCC=C(C)C", "outcome": "inactive"},
      {"smiles": "Nc1ccc(N)c([N+](=O)[O-])c1", "outcome": "inactive"},
      {"smiles": "CCC(CC)CO", "outcome": "inactive"},
      {"smiles": "O=C(C=Cc1ccccc1)OCCCc1ccccc1", "outcome": "inactive"}
    ]}
  ]
}
